Here are results for 21 compounds from PubChem BioAssay (NCI).

About 79,000 compounds went through this panel and 15% of them were active in at least one assay; those are over-represented in the sample as a whole. Values without a mark were called inactive. Active and inactive are the calls of the source. Cut-off read from the data, not from the text of the source: active = growth inhibition above about 70%; inactive = the rest.

The nature of assay [1]: NCI Yeast Anticancer Drug Screen. Data for the rad50 strain (AID 155).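 Note: 0% = growth of vehicle-only cultures of the same strain.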 The note with it: S. cerevisiae rad50 strain growth inhibition; at 50.0 µM; stronger effect = higher value. The gist of the method:
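Readout: growth inhibition relative to vehicle-treated cultures. Compound exposure was carried out in a genetically defined yeast strain deficient in DNA damage repair.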

Assay [2] can be described thus: NCI Yeast Anticancer Drug Screen. Data for the mec2-1 strain (AID 157). The note with it: S. cerevisiae mec2-1 strain, at 50.0 µM, stronger effect = higher value. The gist of the method: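 mec2-1 yeast strain, carrying an alteration in DNA damage repair or cell cycle control, was exposed to compounds; growth inhibition was measured relative to vehicle-treated controls.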
A short description of assay [3]: NCI Yeast Anticancer Drug Screen. Data for the sgs1 mgt1 strain (AID 161).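 Note: 0% = growth of cultures given vehicle only.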 The note with it: S. cerevisiae sgs1 mgt1 strain, at 50.0 µM, stronger effect = higher value. The gist of the method: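 Yeast cells carrying a defined DNA-repair defect were exposed to test compounds. Growth inhibition was measured relative to vehicle-treated controls.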
The nature of assay [4]: NCI Yeast Anticancer Drug Screen. Data for the cln2 rad14 strain (AID 165).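 Note: 0% = growth equal to vehicle treated cultures.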 The note with it: S. cerevisiae cln2 rad14 strain, at 50.0 µM, stronger effect = higher value. The gist of the method: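 Yeast carrying cln2 and rad14 alterations (cell cycle control and DNA damage repair) were exposed to compounds. Growth inhibition was measured against vehicle-treated controls.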
The nature of assay [5]: NCI Yeast Anticancer Drug Screen. Data for the bub3 strain (AID 167). The note with it: S. cerevisiae bub3 mutant strain, at 50.0 µM, stronger effect = higher value. The gist of the method:
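Readout: yeast growth inhibition, expressed relative to vehicle-only wells. The test organism is a mutant strain from a panel with lesions in DNA repair or checkpoint genes.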

Assay [6] in a line: NCI Yeast Anticancer Drug Screen. Data for the mlh1 rad18 strain (AID 175). Conditions: S. cerevisiae mlh1 rad18 strain growth inhibition; at 50.0 µM; stronger effect = higher value. The gist of the method:
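Growth inhibition of the yeast strain was measured after compound exposure and expressed relative to vehicle-treated controls. The strain carries defined defects in DNA damage repair.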

For `CC(=O)Nc1nc2c(ncn2C2OCC(OC(C)=O)C(OC(C)=O)C2OC(C)=O)c(=O)[nH]1` (stereo unspecified) (tested in a mixture with another compound), the growth inhibition was 4.1% in assay [1]; -4.35% in assay [2]; 2.65% in assay [3]; -6.9% in assay [4]; 6.1% in assay [5]; 6.95% in assay [6].

As to `Cc1ccc(O)cc1Cl`, the growth inhibition was -17.8% in assay [1]; -39% in assay [2]; -20.6% in assay [3]; -7.65% in assay [4]; -31.9% in assay [5]; 1.75% in assay [6].

Turning to `O=C(O)c1cc(Cl)nc(Cl)c1`, the growth inhibition in assay [1] was -2.1%; in assay [2] it was 22%; in assay [3], 2.05%; in assay [4], -26.2%; in assay [5], 17.4%; in assay [6], -14.8%.

Regarding `COC[C@H]1OC(=O)c2coc3c2[C@@]1(C)C1=C(C3=O)[C@@H]2CCC(=O)[C@@]2(C)C[C@H]1OC(C)=O`, the growth inhibition in assay [1] is 92.3% (active); in assay [2], 93.3% (active); in assay [3] it was 89.4% (active); in assay [4] it was 89.1% (active); in assay [5] it was 86.1% (active); in assay [6], 88.8% (active).

Regarding `NC(CSSCC(N)C(=O)c1ccccc1)C(=O)c1ccccc1` (stereo unspecified), the growth inhibition was 23.9% in assay [1]; 0.8% in assay [2]; 9.3% in assay [3]; 6% in assay [4]; 6.55% in assay [5]; 4.35% in assay [6].

Take `ClCc1cccnc1`: the growth inhibition in assay [1] is 16.9%; in assay [2], -2.35%; in assay [3], 5.25%; in assay [4], 18.1%; in assay [5], 3.6%; in assay [6] it was 31.7%.

In the case of `Cc1ccc(OP(=O)(Oc2ccc(C)cc2)Oc2ccc(C)cc2)cc1.Cc1ccc(OP(=O)(Oc2ccc(C)cc2)Oc2ccc(C)cc2)cc1.Cc1ccc(OP(=O)(Oc2ccc(C)cc2)Oc2ccc(C)cc2)cc1.Cc1ccc(OP(=O)(Oc2ccc(C)cc2)Oc2ccc(C)cc2)cc1.[Cr+3].[O-][Cl+3]([O-])([O-])O`, the growth inhibition in assay [1] was 0.95%; in assay [2], -2.2%; in assay [3], 0.15%; in assay [4] it was -3.05%; in assay [5], -4.35%; in assay [6] it was -3.55%.

In the case of `COC(=O)C(O)(c1ccccc1)C1CCCC1` (stereo unspecified), the growth inhibition was 20.8% in assay [1]; -10.1% in assay [2]; -10.6% in assay [3]; 11.9% in assay [4]; 10.1% in assay [5]; -9.5% in assay [6].

For the compound `Nc1c([N+](=O)[O-])cncc1[N+](=O)[O-]`, the growth inhibition was -30.6% in assay [1]; -4.15% in assay [2]; -14.3% in assay [3]; -40.6% in assay [4]; -41.9% in assay [5]; -6.8% in assay [6].

For the compound `c1c2c(cc3c1OCO3)-c1cc3ccc4c(c3c[n+]1CC2)OCO4`, the growth inhibition was 9.2% in assay [1]; -9.1% in assay [2]; 0.35% in assay [3]; 4.9% in assay [4]; -48.5% in assay [5]; -52.5% in assay [6].

Take `Cc1ccc(O)cc1C`: the growth inhibition in assay [1] was 9.95%; in assay [2] it was 14.1%; in assay [3], 26%; in assay [4], 26.8%; in assay [5] it was 3.75%; in assay [6] it was 7.95%.

As for `O=C(COc1ccc(Cl)cc1)Nc1ccc(Cl)cc1C(=O)c1ccccc1`, the growth inhibition in assay [1] is -15.8%; in assay [2] it was -8.9%; in assay [3], 17.3%; in assay [4], 18.8%; in assay [5], 1.1%; in assay [6] it was -18.4%.

Consider `O=Cc1ccccc1.[C-]#[O+].[C-]#[O+].[C-]#[O+].[Cr]`, for which the growth inhibition in assay [1] was 7.35%; in assay [2] it was -34.2%; in assay [3], 1.8%; in assay [4], -19.1%; in assay [5], 11.1%; in assay [6] it was 15.8%.

On to `CCOC(=O)OC1(c2ccccc2)CCN(C)CC1`, for which the growth inhibition in assay [1] is -12.2%; in assay [2], 5.75%; in assay [3] it was -4.55%; in assay [4], 34.3%; in assay [5], 21.4%; in assay [6] it was 21.4%.

As to `Cc1c([As](=O)(O)O)ccc2nc3c(C)c([As](=O)(O)O)ccc3nc12`, the growth inhibition in assay [1] was 24.5%; in assay [2], 1.25%; in assay [3] it was 15.4%; in assay [4], 9.25%; in assay [5] it was 2.4%; in assay [6] it was 21.6%.

As to `O=[N+]([O-])c1cc(S(=O)(=O)F)cc(Cl)c1O`, the growth inhibition was -10.2% in assay [1]; 1.6% in assay [2]; 2.25% in assay [3]; -3.7% in assay [4]; -2.75% in assay [5]; 8.45% in assay [6].

For the compound `O=C(COc1cccc(Cl)c1)Nc1cccc(NC(=O)c2ccc(S(=O)(=O)F)cc2)c1`, the growth inhibition in assay [1] was 2.75%; in assay [2], 5.95%; in assay [3] it was -6.85%; in assay [4], -17.2%; in assay [5] it was -5.75%; in assay [6], 9.2%.

For `C=CC(=O)OC(C)C`, the growth inhibition was 21.6% in assay [1]; 11.2% in assay [2]; 2.35% in assay [3]; -1.7% in assay [4]; 33.8% in assay [5]; 15.8% in assay [6].

Consider `Nc1ccc(Sc2ccc(N)cc2)cc1`, for which the growth inhibition in assay [1] was 15.5%; in assay [2], 0.35%; in assay [3], -0.6%; in assay [4], -53.1%; in assay [5] it was -8.25%; in assay [6], 23.1%.

For `O=C(O)C(O)CO.[Pb]` (stereo unspecified), the growth inhibition in assay [1] was -1.95%; in assay [2] it was 0.35%; in assay [3], -2.5%; in assay [4], 12.4%; in assay [5], -15.7%; in assay [6] it was 9.85%.

With `CN1CCN[C@@H]2CCCC[C@@H]21`, the growth inhibition in assay [1] is 11.2%; in assay [2] it was -5%; in assay [3], -10.2%; in assay [4] it was -7.8%; in assay [5] it was 5.65%; in assay [6] it was -11.6%.
